Source: PubChem BioAssay (National Center for Advancing Translational Sciences (NCATS))
Sm TGR block – qHTS Assay for the Inhibitors of Schistosoma Mansoni Peroxiredoxins; hit rate 3% among 360,000; Schistosoma mansoni thioredoxin glutathione reductase (TGR), Q962Y6; Potency, µM (top dose mostly 114 µM), actives largely listed as inhibitors; purified TGR, DTNB reduction, TNB absorbance 405 nm; also: nearly all actives have a fitted effect of over 60% in size
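Kinetic colorimetric format: TGR-catalysed, NADPH-driven DTNB reduction monitored via TNB absorbance. Enzyme dispensed at 20 nM; compound exposure 15 min at room temperature before reaction start.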
AmpC inh no detg – qHTS Inhibitors of AmpC Beta-Lactamase (assay without detergent). P00811. AmpC nitrocefin hydrolysis, absorbance 480 nm, 0.0001% Triton. Potency, µM (titrated, usually from 57.1 µM), usual class: inhibitors. hit rate 0.52% among 330,000. AID 485341, 2010; also: nearly all actives have a fitted effect of over 20% in size
Target sequence (P00811 whole entry, looked up): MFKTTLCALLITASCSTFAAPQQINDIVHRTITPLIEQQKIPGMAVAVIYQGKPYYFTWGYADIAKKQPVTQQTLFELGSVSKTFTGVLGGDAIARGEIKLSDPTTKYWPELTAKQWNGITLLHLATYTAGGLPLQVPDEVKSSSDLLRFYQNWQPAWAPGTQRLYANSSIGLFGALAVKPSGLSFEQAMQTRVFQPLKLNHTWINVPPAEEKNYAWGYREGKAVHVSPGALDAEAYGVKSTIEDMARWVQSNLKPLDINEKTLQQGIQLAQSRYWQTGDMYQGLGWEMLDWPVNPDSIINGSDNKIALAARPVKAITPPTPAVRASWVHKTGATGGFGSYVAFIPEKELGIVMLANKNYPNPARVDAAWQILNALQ
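AmpC (5.3 nM in the dispensed reagent) in 20 mM phosphate pH 7.0 with 0.01% (detergent screen) or 0.0001% Triton X-100 was preincubated with compounds for 15 min at room temperature. Nitrocefin was then added from an 800 uM solution, and hydrolysis was followed at 480 nm.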
SARS PLP yeast – qHTS of Yeast-based Assay for SARS-CoV PLP; Potency, µM (doses to about 32.9 µM), usual class: activators; hit rate 0.19% among 330,000; AID 485353, 2010; S. cerevisiae expressing SARS-CoV PLpro, growth rescue; calls by dose curve; also: nearly all actives have a fitted effect of over 55% in size
Pf growth 96h – Primary qHTS for delayed death inhibitors of the malarial parasite plastid, 96 hour incubation. P. falciparum luciferase reporter growth, 96 h. Potency, µM (series often up to 28.7 µM), actives largely listed as inhibitors. hit rate 6.9% among 320,000. AID 504834, 2011
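Infected RBCs, 2% Hct / 0.05% parasitemia final; luciferase-reporter P. falciparum; cpd 96 h, 37 C, 5% CO2; luciferase detection reagent; luminescence.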
AmpC detergent – qHTS Inhibitors of AmpC Beta-Lactamase (assay with detergent). Potency, µM (doses to about 114 µM), usual class: inhibitors. hit rate 0.041% among 370,000. AID 485294, 2010. AmpC hydrolysis of nitrocefin, absorbance 480 nm, 0.01% Triton; also: nearly all actives have a fitted effect of over 25% in size
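20 mM phosphate pH 7.0 + 0.01% (detergent screen) or 0.0001% Triton X-100; 5.3 nM AmpC reagent; cpd preinc 15 min RT; nitrocefin (800 uM stock) to start; A480 q20 s × 4 min; Activity was normalised to no-enzyme and no-compound control wells.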
Pf growth 48h – Primary qHTS for delayed death inhibitors of the malarial parasite plastid, 48 hour incubation; P. falciparum luciferase growth in erythrocytes, 48 h; Potency, µM (highest dose often 28.7 µM), hits mostly inhibitors; hit rate 5.9% among 310,000; AID 504832, 2011
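Luciferase-expressing P. falciparum in infected erythrocytes (2% hematocrit, 0.1% parasitemia final) in RPMI 1640/0.5% Albumax were exposed to compound for 48 hours at 37 C, 5% CO2; growth read as luminescence.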
Each line names hits and unclear results; the compound was inactive in the other large screens. Hits are enriched below; roughly 12% of the tested compounds scored in any of these assays. Unless noted, calls follow the shape of the dose curve; as a rule, active = well fitted curve in the direction sought with a large enough effect; inconclusive = small, poorly fitted or top-dose-only effect, or another doubt; inactive = no such curve, though single readings can be large; an effect the other way counts as inactive or inconclusive.

CCc1ccc(CN(C)Cc2nc(Cc3ccc(OC)c(OC)c3)no2)nc1	Sm TGR block 32µM, Pf growth 48h inconclusive
Cc1nn(CC(O)CN2c3ccccc3Sc3ccccc32)c(C)c1Br (configuration not stated)	Pf growth 96h 2.62µM, AmpC detergent inconclusive (no result: Pf growth 48h)
Cc1onc(-c2ccccc2Cl)c1C(=O)NCCn1c(C)cc2ccccc21	Pf growth 96h 10.4µM, Pf growth 48h 13.1µM
CC(C)N(C)C(=O)c1ccc(OC2CCN(CCc3ccccc3)CC2)cc1	Pf growth 96h inconclusive
CC(Cc1ccccn1)NC(=O)c1ccc(OC2CCN(Cc3ccccn3)CC2)cc1 (configuration not stated)	Pf growth 96h 9.28µM
O=C(NNC(=S)NC(=O)c1ccco1)c1ccc(F)cc1	Pf growth 96h inconclusive, Pf growth 48h inconclusive
Cc1nc(NC(=O)CC(C)C)sc1-c1csc(Nc2ccc(Cl)cc2)n1	Pf growth 96h 4.7µM, Pf growth 48h 10µM
CC(C)NC(=O)CC1C(=O)NCCN1CC(c1ccccc1)c1ccccc1 (configuration not stated)	Sm TGR block inconclusive
C/C(CCc1ccco1)=N/NC(=O)CCC(=O)Nc1ccc(Br)cc1	Pf growth 96h 10.4µM
COCCn1nnnc1C(C(C)C)N(Cc1cccnc1)Cc1cc2cc(OC)ccc2[nH]c1=O (configuration not stated)	Pf growth 48h inconclusive
CCc1cnc2c(c1SC(C(C)=O)C(=O)N(C)C)c(=O)n(C)c(=O)n2C (configuration not stated)	none (no result: AmpC inh no detg, SARS PLP yeast, Pf growth 96h, Pf growth 48h)
OCCC1CN(Cc2ccc3ncccc3c2)CCN1Cc1ccccc1 (configuration not stated)	Pf growth 96h inconclusive
CCCC(=O)Nc1ccc2c(c1)nc1n2CCN(CCOC)C1	Sm TGR block 20µM
Cc1ccnc(NS(=O)(=O)c2cc(-c3cc(C)no3)ccc2C(C)C)c1	Pf growth 96h 10µM
CN(Cc1ccccc1)CC(O)COc1ccc(CNCCOc2cccnc2)cc1 (configuration not stated)	Pf growth 96h inconclusive, Pf growth 48h 13µM
Cc1sc2ncnc(N3CCC(C(=O)Nc4ccc(Cl)cc4Cl)CC3)c2c1C	Pf growth 96h inconclusive, Pf growth 48h 10µM
NC(=O)CC(NC(=O)Cc1ccc(Br)cc1)c1ccc(N2CCN(c3ccc(F)cc3)CC2)c([N+](=O)[O-])c1 (configuration not stated)	Pf growth 96h inconclusive, Pf growth 48h inconclusive
CC1CN(C(=O)CSc2nnc(NC(=O)NC(C)(C)C)s2)CC(C)O1 (configuration not stated)	AmpC inh no detg inconclusive, AmpC detergent inconclusive
Cc1cc(C)c(S(=O)(=O)NCCS(=O)(=O)N2CCN(c3ccccc3)CC2)c(C)c1	none (no result: AmpC inh no detg, SARS PLP yeast, Pf growth 96h, Pf growth 48h)
O=C(Nc1nc(-c2ccccn2)cs1)c1ccccc1-n1cnnn1	Pf growth 96h 1.7µM, Pf growth 48h inconclusive
O=C(CN1C(=O)C2CC=C(Cl)CC2C1=O)Nc1ccc(C(=O)O)cc1 (configuration not stated)	Pf growth 96h 13µM
Cc1cc(=O)oc(C)c1C(=O)N1CCN(C(c2ccccc2)c2ccccc2)CC1	Sm TGR block inconclusive, Pf growth 96h 9.3µM, Pf growth 48h 13µM
COc1cc(C(=O)NC2Cc3ccccc3C2)ccc1OC1CCN(C(C)=O)CC1	Pf growth 96h inconclusive, Pf growth 48h inconclusive
Cc1ccc(S(=O)(=O)n2ccc3c(OCCOCCNCc4ccc(F)cc4)cccc32)cc1	Pf growth 96h 10µM, Pf growth 48h 9.3µM
CCc1ccccc1-n1nnc(-c2nsc(NC(=O)c3ccc(C)c(C)c3)n2)c1C	none (no result: AmpC inh no detg, SARS PLP yeast, Pf growth 96h, Pf growth 48h)
CCOC(=O)c1nnc2cc(-c3ccc(Br)cc3)nn2c1C	Pf growth 96h inconclusive, AmpC detergent inconclusive
COc1ccc(/C=N/NC(=O)c2cc(-c3cccn3C)n[nH]2)cc1OC	Pf growth 96h 1.9µM, Pf growth 48h 13µM
CS(=O)(=O)N(CC(=O)N1CCCC1)c1cc(Cl)c(Cl)cc1Cl	Pf growth 96h 9.3µM (no result: Pf growth 48h)
CC(C(=O)Nc1ccncc1)(c1ccccc1)c1ccccc1	Pf growth 96h 10µM, Pf growth 48h inconclusive (no result: Sm TGR block)
O=C(CCn1cnnn1)Nc1ccc(F)cc1	none
CCCc1cc(=O)[nH]c(NCc2ccc(Cl)cc2)n1	none (no result: AmpC inh no detg, SARS PLP yeast)
CCOC(=O)CN(C(=O)COc1nc(-c2ccccc2)cc(C)c1C#N)c1ccc(C)cc1	Pf growth 96h 5.86µM, Pf growth 48h 13.1µM
CS(=O)(=O)N1CCN(C(=O)COc2ccc3ccccc3c2)CC1	Pf growth 48h 2.08µM
CCN(Cc1cc2ccccc2[nH]c1=O)C(=O)C(C)C	Pf growth 96h 0.93µM
CCOc1ccc(C(=O)NC(=S)Nc2ccc(N3CCCCC3)cc2)cc1[N+](=O)[O-]	Pf growth 96h inconclusive
O=C(Nc1ccc2nc(-c3ccco3)c(-c3ccco3)nc2c1)NC1CC1	Sm TGR block inconclusive
O=C(CCN1C(=O)C2CC=C(Cl)CC2C1=O)Nc1ccccc1O (configuration not stated)	Pf growth 96h 1µM
CCOc1cccc(NC(=O)C2CC(=O)N(C)C(=Nc3cccc(OC)c3)S2)c1 (configuration not stated)	none (no result: AmpC inh no detg, SARS PLP yeast, Pf growth 96h, Pf growth 48h)
CCOc1ccccc1CNC(=O)C1CCN(S(=O)(=O)c2c(C)noc2/C=C/c2ccccc2F)CC1	none (no result: AmpC inh no detg, SARS PLP yeast, Pf growth 96h, Pf growth 48h)
CCOC(=O)CN(C(=O)COc1nc(-c2ccccc2)cc(C)c1C#N)c1cccc(OC)c1	Pf growth 96h 11.7µM, Pf growth 48h 7.38µM
COCc1ccc(O)c2ncccc12	Pf growth 96h inconclusive (no result: Pf growth 48h)
CCOc1cc(CNC2CCCC2)c(Cl)cc1OCC(=O)Nc1ccccc1	Pf growth 48h 10µM
